Source: PubChem BioAssay
The source made the active and inactive calls.

Experiments:
[1] = tested on: PRMT1 (protein arginine N-methyltransferase 1); assay: PRMT1 binders on small-molecule microarrays, primary screen, biochemical, small-molecule microarray, 635 nm fluorescence (AID 1088); settings: small-molecule microarray binding, higher = more signal;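 further: binding of Prmt1 protein to compounds spotted on small-molecule microarray slides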
[2] = yeast growth modulation, basal conditions, primary screen, YJM789 clinical isolate, OD600, 24 h (AID 1089);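 further: growth of clinical yeast isolate S. cerevisiae YJM 789 seeded 1000 cells per well; test concentration not given here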; settings: S. cerevisiae YJM789 growth, higher = more signal, called active from +8 up or from −8 down
[3] = fission yeast growth modulation, primary screen, strain 972, OD600, 24 h, no modulator (AID 1090);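 further: basal condition with compound alone and no growth modifier present; test concentration not given here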; settings: S. pombe 972 growth, higher = more signal, called active from +8 up or from −8 down
[4] = S. cerevisiae growth modulation with rapamycin, primary screen, strain BY4716, OD600, 96 h (AID 1091); settings: higher = more signal, called active from +8 up or from −8 down; further: test concentration not given here
[5] = target: Torsin-1A-interacting protein 2 (Homo sapiens) (UniProt Q8NFQ8); assay: LULL1 binders on small-molecule microarray, primary screen, cell lysate, human LULL1 lysate, 635/667 nm fluorescence (AID 1092); settings: hLULL1 lysate binding, 635 nm fluorescence, higher = more signal;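 further: probe is lysate of COS7 cells overexpressing human LULL1; score merges per-feature 667 nm fluorescence with signal-to-noise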
[6] = E. coli growth modulation, two-sided OD650, primary screen, E. coli filamentation project, strain DRC41, 24 h (AID 1093); settings: OD650, 24 h, higher = more signal, called active from +8 up or from −8 down;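 further: MC1000 strain lacking acrAB efflux and sulA so SOS filamentation is blocked; test concentration not given here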
[7] = small-molecule microarray binders of probe aLefty2, primary screen, biochemical, biotinylated probe, 635/667 nm fluorescence (AID 1094); settings: higher = more signal;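 further: score merges spot fluorescence near 667 nm with spot signal-to-noise ratio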
[8] = tested on: Noggin (protein binding on small-molecule microarray); assay: Noggin binders on small-molecule microarray, primary screen, biochemical, 635/667 nm fluorescence (AID 1095); settings: 635 nm fluorescence, higher = more signal;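 further: score merges 667 nm feature fluorescence with signal to noise over triplicate slides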
[9] = target: Neurogenic locus notch homolog protein 3 (Homo sapiens) (UniProt Q9UM47); assay: NOTCH3 binders on small-molecule microarray, primary screen, biochemical, 635/667 nm fluorescence (AID 1096); settings: NOTCH3 binding, 635 nm fluorescence, higher = more signal
[10] = small-molecule microarray binders of probe aEGFR, primary screen, biochemical, biotinylated probe, 635/667 nm fluorescence (AID 1097); settings: higher = more signal;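 further: probe is a biotinylated anti-EGFR antibody binding compounds printed on slides; score combines fluorescence near 667 nm and signal to noise of each spot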
[11] = tested on: Plasmodium falciparum Sir2 (PF13_0152, Sir2A); assay: pfSir2 binders on small-molecule microarrays, primary screen, biochemical, small-molecule microarray, 635 nm fluorescence (AID 1098); settings: small-molecule microarray binding, fluorescence 635 nm; higher = more signal;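 further: score merges spot fluorescence intensity with its signal-to-noise ratio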
[12] = small-molecule microarray binders of probe aDKK1, primary screen, biochemical, biotinylated probe, 635/667 nm fluorescence (AID 1099); settings: higher = more signal;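 further: score merges 667nm spot fluorescence with signal to noise across triplicate slides; reference of the scale not given here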
[13] = small-molecule microarray binders of probe aCHRDL2, primary screen, biochemical, biotinylated probe, 635/667 nm fluorescence (AID 1100); settings: higher = more signal
[14] = splicing luciferase reporter signal modulators, primary screen, spliceosome inhibition project, cell-based, HEK293, splice +/- reporter (AID 1101); settings: luminescence, 24 h, higher = more signal, called active from +8 up or from −8 down;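 further: HEK293 cells carrying a splicing-competent luciferase reporter gene; test concentration not given here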
[15] = target: Fibroblast growth factor 10 (Homo sapiens) (UniProt O15520); assay: FGF10 binders on small-molecule microarrays, primary screen, biochemical, small-molecule microarray, 635 nm fluorescence (AID 1102); settings: FGF10 binding, fluorescence 635 nm, higher = more signal
[16] = tested on: glycogen synthase kinase-3 (GSK3A per assay name; protocol says GSK3B); assay: GSK3 binders on small-molecule microarrays, primary screen, biochemical, small-molecule microarray, 635 nm fluorescence, GSK3A (AID 1103); settings: small-molecule microarray binding, fluorescence 635 nm; higher = more signal; further: the record names both GSK3A and GSK3B
[17] = target: Epidermal growth factor receptor (Homo sapiens) (UniProt P00533); assay: EGFR binders on small-molecule microarrays, primary screen, biochemical, small-molecule microarray, 635 nm fluorescence (AID 1104); settings: EGFR binding, higher = more signal;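 further: score merges 667 nm emission intensity with spot signal to noise over triplicate slides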
[18] = target: Follistatin-related protein 3 (Homo sapiens) (UniProt O95633); assay: FSTL3 binders on small-molecule microarrays, primary screen, biochemical, small-molecule microarray, 635 nm fluorescence (AID 1105); settings: FSTL3 binding, higher = more signal;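 further: score merges emission near 667 nm and signal to noise per printed spot across three slides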
[19] = target: Dickkopf-related protein 1 (Homo sapiens) (UniProt O94907); assay: DKK1 binders on small-molecule microarrays, primary screen, biochemical, small-molecule microarray, 635 nm fluorescence scan (AID 1106); settings: DKK1 binding, higher = more signal;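 further: score merges emission near 667 nm with signal to noise over three replicate slides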
[20] = tested on: Inhibin beta A chain (activin A); assay: INHBA (activin A) binders on microarrays, primary screen, biochemical, small-molecule microarray, 635 nm fluorescence scan (AID 1107); settings: small-molecule microarray binding, higher = more signal;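 further: mouse activin A protein probed at 4.33 µg/mL on printed slides; score merges bound-protein fluorescence near 667 nm with spot signal-to-noise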

Follistatin-related protein 3 (Homo sapiens), sequence (O95633 whole entry, looked up): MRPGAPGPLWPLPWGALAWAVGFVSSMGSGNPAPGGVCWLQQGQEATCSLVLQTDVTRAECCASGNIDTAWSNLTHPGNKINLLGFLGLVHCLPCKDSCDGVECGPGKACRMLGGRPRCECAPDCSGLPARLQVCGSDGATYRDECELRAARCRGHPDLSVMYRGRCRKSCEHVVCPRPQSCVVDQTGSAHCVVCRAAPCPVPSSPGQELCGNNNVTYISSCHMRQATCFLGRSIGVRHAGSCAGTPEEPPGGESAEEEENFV
Neurogenic locus notch homolog protein 3 (Homo sapiens), sequence (Q9UM47 whole entry, looked up): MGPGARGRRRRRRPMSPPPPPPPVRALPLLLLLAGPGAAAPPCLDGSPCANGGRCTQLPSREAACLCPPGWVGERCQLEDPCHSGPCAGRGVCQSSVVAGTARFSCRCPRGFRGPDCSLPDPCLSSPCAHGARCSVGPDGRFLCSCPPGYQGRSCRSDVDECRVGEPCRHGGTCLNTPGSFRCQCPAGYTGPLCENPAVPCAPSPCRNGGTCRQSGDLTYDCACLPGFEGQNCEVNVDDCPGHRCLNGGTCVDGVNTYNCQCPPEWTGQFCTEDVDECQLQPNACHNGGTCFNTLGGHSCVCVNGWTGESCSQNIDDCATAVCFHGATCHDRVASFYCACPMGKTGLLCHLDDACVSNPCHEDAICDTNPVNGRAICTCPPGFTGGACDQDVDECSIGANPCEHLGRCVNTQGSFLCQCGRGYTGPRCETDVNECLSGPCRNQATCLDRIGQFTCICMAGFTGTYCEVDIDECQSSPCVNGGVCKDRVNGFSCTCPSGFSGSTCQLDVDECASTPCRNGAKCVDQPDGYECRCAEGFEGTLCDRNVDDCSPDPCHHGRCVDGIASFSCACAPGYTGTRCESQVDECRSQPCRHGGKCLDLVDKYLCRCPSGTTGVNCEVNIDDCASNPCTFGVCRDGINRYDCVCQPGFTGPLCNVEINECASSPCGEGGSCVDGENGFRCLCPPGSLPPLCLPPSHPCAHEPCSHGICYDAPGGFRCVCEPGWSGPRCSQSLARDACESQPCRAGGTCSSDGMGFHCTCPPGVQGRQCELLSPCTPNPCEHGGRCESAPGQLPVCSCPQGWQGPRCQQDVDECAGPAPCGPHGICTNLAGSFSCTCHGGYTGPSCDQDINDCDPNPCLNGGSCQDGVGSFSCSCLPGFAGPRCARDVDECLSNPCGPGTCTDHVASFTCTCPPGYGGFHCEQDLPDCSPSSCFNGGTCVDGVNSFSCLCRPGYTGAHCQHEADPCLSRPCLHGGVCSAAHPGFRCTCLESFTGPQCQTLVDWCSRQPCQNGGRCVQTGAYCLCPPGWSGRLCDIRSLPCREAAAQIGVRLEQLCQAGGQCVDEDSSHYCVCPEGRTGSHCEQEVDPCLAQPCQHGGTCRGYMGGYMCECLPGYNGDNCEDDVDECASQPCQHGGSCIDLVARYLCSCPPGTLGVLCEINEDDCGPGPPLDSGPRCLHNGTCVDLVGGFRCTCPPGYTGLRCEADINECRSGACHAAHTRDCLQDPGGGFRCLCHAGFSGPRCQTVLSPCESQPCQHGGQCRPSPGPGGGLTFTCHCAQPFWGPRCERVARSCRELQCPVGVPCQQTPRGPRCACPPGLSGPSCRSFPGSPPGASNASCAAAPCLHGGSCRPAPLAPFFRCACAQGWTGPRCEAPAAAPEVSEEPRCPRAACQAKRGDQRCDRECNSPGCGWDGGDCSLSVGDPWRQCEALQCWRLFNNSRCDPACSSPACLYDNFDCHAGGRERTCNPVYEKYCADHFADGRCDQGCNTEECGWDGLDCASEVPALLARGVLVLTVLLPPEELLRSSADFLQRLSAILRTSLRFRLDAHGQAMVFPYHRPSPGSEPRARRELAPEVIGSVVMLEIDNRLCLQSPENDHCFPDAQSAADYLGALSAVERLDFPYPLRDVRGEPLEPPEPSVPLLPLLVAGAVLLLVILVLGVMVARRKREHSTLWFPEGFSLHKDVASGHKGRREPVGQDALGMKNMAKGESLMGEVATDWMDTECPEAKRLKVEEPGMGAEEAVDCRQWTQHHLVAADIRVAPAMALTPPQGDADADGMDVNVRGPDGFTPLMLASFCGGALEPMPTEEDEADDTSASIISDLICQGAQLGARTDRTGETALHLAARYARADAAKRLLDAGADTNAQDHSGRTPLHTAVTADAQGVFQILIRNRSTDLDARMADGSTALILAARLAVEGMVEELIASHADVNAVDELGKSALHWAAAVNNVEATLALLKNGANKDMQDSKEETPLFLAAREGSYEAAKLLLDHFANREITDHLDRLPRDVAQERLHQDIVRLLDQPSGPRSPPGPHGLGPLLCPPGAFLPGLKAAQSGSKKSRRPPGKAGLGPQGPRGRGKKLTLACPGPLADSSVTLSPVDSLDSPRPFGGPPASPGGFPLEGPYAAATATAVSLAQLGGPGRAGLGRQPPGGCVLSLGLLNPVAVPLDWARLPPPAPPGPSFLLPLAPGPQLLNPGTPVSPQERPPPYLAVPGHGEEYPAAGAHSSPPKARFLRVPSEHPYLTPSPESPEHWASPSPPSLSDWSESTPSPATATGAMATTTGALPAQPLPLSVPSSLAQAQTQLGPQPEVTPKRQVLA
Epidermal growth factor receptor (Homo sapiens), sequence (P00533 whole entry, looked up): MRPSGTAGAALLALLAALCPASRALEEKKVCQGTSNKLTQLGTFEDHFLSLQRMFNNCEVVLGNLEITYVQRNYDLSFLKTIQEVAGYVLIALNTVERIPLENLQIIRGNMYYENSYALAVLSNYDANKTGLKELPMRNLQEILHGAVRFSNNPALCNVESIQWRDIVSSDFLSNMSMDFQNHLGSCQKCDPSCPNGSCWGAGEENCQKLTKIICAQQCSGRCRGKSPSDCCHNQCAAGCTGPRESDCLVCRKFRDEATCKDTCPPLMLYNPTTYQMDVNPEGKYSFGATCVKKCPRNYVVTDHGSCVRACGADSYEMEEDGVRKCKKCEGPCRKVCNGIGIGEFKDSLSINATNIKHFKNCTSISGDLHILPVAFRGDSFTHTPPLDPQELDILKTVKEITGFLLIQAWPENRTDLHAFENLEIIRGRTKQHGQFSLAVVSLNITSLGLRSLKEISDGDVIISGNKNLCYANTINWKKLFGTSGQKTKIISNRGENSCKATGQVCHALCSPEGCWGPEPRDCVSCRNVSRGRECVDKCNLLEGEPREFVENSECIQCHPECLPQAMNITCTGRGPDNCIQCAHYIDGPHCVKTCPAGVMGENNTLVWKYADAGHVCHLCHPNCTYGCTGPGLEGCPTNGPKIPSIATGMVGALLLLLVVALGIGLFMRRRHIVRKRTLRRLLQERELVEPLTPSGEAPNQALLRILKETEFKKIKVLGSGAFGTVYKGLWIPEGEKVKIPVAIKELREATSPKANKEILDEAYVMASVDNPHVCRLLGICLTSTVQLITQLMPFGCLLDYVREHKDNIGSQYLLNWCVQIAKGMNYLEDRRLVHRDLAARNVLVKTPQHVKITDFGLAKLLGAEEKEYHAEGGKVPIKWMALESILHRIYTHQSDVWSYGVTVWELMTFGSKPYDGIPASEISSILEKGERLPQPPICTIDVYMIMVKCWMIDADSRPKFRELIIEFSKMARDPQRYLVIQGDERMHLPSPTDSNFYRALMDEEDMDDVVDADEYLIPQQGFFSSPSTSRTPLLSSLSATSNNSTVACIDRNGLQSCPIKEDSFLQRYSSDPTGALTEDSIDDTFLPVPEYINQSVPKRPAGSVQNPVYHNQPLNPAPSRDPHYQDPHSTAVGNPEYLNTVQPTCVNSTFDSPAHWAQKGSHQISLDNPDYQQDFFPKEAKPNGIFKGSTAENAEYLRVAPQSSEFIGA
Fibroblast growth factor 10 (Homo sapiens), sequence (O15520 whole entry, looked up): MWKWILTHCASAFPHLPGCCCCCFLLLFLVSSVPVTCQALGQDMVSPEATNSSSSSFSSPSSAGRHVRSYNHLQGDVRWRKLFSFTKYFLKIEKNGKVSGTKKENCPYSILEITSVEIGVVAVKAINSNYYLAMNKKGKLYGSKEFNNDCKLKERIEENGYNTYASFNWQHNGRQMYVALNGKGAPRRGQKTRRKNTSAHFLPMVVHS
Torsin-1A-interacting protein 2 (Homo sapiens), sequence (Q8NFQ8 whole entry, looked up): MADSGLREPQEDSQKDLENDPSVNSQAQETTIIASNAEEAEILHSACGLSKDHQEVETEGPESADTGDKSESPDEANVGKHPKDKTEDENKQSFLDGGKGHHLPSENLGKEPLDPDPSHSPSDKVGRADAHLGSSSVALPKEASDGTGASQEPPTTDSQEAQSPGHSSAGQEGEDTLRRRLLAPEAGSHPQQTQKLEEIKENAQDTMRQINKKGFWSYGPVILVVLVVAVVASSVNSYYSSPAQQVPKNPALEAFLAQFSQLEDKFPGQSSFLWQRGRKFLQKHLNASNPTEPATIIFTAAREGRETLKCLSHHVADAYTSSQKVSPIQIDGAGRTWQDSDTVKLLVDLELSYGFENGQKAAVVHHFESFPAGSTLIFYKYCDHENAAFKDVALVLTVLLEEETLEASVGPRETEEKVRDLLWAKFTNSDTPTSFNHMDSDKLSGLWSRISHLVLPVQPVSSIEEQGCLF
Dickkopf-related protein 1 (Homo sapiens), sequence (O94907 whole entry, looked up): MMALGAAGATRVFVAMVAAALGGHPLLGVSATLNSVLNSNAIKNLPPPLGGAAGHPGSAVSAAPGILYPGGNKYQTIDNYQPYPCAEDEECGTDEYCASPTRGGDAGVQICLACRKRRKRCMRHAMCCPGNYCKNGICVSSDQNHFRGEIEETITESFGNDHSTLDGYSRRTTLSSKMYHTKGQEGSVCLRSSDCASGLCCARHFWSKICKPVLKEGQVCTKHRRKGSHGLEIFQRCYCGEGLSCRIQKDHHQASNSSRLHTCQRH

| Compound | composite z-score [1] | z-score [2] | z-score [3] | z-score [4] | composite z-score [5] | z-score [6] | composite z-score [7] | composite z-score [8] | composite z-score [9] | composite z-score [10] | composite z-score [11] | composite z-score [12] | composite z-score [13] | z-score [14] | composite z-score [15] | composite z-score [16] | composite z-score [17] | composite z-score [18] | composite z-score [19] | composite z-score [20] |
| --- | --- | --- | --- | --- | --- | --- | --- | --- | --- | --- | --- | --- | --- | --- | --- | --- | --- | --- | --- | --- |
| CS(=O)(=O)CCOC(=O)C1=CC(CCCO)=CC(C2CC2)N(Cc2cc3c(cc2Br)OCO3)C=C1C(=O)OCCS(C)(=O)=O (stereo not given) | 1.37 | -0.955 (inactive) | -1.87 (inactive) | -1.32 (inactive) | 1.84 | 0.102 (inactive) | 0.0723 | 0.39 | 0.533 | 0.0423 | 0.405 | 0.049 | 0.49 | 1.22 (inactive) | 0.615 | 0.28 | -0.0183 | 0.258 | 0.322 | 1.33 |
| Cc1ccc(/C=C/C=O)cc1 | -0.379 | 0.427 (inactive) | -4.06 (inactive) | -0.141 (inactive) | -0.1 | 0.492 (inactive) | -0.123 | -0.244 | -0.998 | -0.135 | 1.21 | -0.051 | 0.44 | -0.0631 (inactive) | -0.0586 | -0.472 | -0.817 | -0.955 | -0.0317 | 0.579 |
| CCCC=C(CCC)[C@@H](NC(=O)OCC(C)C)c1ccccc1 | 0.934 | 0.69 (inactive) | -0.623 (inactive) | 1.94 (inactive) | 2.01 | -1.68 (inactive) | 0.678 | 1.11 | 1.12 | 0.548 | 0.32 | 0.907 | 1.34 | -1.82 (inactive) | 0.497 | 0.659 | 0.111 | 0.663 | -0.0115 | 0.622 |
| COc1ccc(-c2cc3c(c(Cc4ccccc4)n2)[Si](C(C)C)(C(C)C)OC3)cn1 | -0.738 | 1.64 (inactive) | -0.27 (inactive) | 1.41 (inactive) | -0.655 | -1.41 (inactive) | -0.115 | -0.154 | -0.459 | -0.16 | 0.409 | 0.0847 | -0.386 | -0.267 (inactive) | -0.156 | -0.949 | 0.343 | -0.139 | 0.085 | 0.256 |
| C=C(CCCC)/C(=C/C[C@@H](OC(C)=O)c1cccc(OCCO)c1)c1cnc2ccccc2c1 | 1.29 | 0.0358 (inactive) | -0.328 (inactive) | 0.142 (inactive) | 0.268 | 1.24 (inactive) | -0.194 | 1.73 | 0.86 | -0.0828 | 0.462 | -0.14 | 0.0854 | 1.17 (inactive) | 1 | -0.518 | 0.12 | 1.12 | 0.312 | 1.58 |
| COC(=O)[C@@]1(Cc2ccc(F)cc2)[C@H]2c3cc(C(=O)N(C)C)n(Cc4ccc(C)o4)c3C[C@H]2CN1C(=O)c1ccccc1 | 0.323 | -0.319 (inactive) | -7.9 (inactive) | 0.792 (inactive) | 3.05 | -0.386 (inactive) | 1.26 | -0.386 | -0.124 | 0.763 | 1.29 | 2.05 | 0.495 | -1.6 (inactive) | 0.152 | 0.102 | -1.87 | -1.13 | -1.39 | 1.07 |
| COCCOC(=O)N1C(=O)[C@@]2(c3cc(C#Cc4ccc(OC)cc4)ccc31)[C@H](c1ccc(O)cc1)N1[C@H](c3ccccc3)[C@H](c3ccccc3)OC(=O)[C@H]1[C@@H]2C(=O)Nc1nc2ccccc2s1 | 1.56 | 0.15 (inactive) | 0.0615 (inactive) | 0.684 (inactive) | 2.06 | -0.944 (inactive) | -0.0376 | 1.09 | 1.08 | -0.0103 | 0.666 | -0.037 | 0.0407 | -0.0561 (inactive) | 1.22 | 1.09 | 0.404 | 0.899 | 0.446 | 0.277 |
| COCCCNC(=O)[C@@]1(Cc2ccccc2CN=[N+]=[N-])N=C(c2ccc(OCCCO)cc2)O[C@H]1c1ccccc1CN=[N+]=[N-] | 1.24 | -2.06 (inactive) | -1.07 (inactive) | 26.7 (active) | 3.34 | 1.71 (inactive) | 0.239 | 0.406 | 0.885 | -0.067 | 1.25 | 0.616 | 1.09 | -1.51 (inactive) | 1.43 | 0.186 | -0.334 | 0.299 | -0.629 | 0.849 |
| O=C1C2C=CC(C(O)C=Cc3ccc([N+](=O)[O-])cc3)N(n3cnnc3)C2C(=O)N1Cc1ccccc1 (stereo not given) | 0.934 | -0.785 (inactive) | -3.83 (inactive) | -0.0166 (inactive) | 1.92 | -0.0783 (inactive) | 0.292 | -0.0663 | 0.989 | -0.0703 | 1.53 | 0.341 | 0.832 | 0.243 (inactive) | 0.466 | 0.587 | -0.0912 | 0.906 | 0.377 | 1.17 |
| COc1cc2c(cc1O)C(c1cccs1)N(Cc1ccc([N+](=O)[O-])o1)CC2 (stereo not given) | 0.298 | -2.77 (inactive) | -4.47 (inactive) | -2.27 (inactive) | 1.02 | -0.73 (inactive) | 0.156 | -0.419 | 0.32 | -0.0859 | 1.15 | 0.728 | 0.27 | -0.505 (inactive) | 0.876 | 0.0693 | -0.033 | -0.0839 | -0.466 | -0.131 |
